Experimental data taken from the supplement of paper PMC10849652.
The full data set covers some 7,900 targets. This sample favours those with a hit. About 0.6% of all pairs of compound and target were hits.

Tests used:
Experiment in all cases: log2 fold change, soluble protein after heating vs DMSO (PISA); higher = thermal stabilisation; K562 cells, 10 uM, 30 min; active = over 0.2 and 3.5 SD of the protein, either way, in both replicates (recomputed)
IRAK-1-4 Inhibitor I = compound: C1COCCN1CCN2C3=CC=CC=C3N=C2NC(=O)C4=CC(=CC=C4)[N+](=O)[O-] [IRAK-1-4 Inhibitor I]
In short: (§1)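 For each measurement, 10 μM compound was applied for 30 min to K562 cells at 2×10^6 cells/mL. Aliquots were heated for 3 min across 48°C-58°C, pooled, and extracted in PBS with 0.5% NP-40 at 4°C; the supernatant after 21,000xg for 90 min was soluble protein. This was quantified by TMTpro 16plex LC-MS/MS with channel sums equalised, and thermal stability was reported relative to control samples from duplicates, on a log2 fold-change scale.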

ibrutinib = compound: C=CC(=O)N1CCC[C@@H](n2nc(-c3ccc(Oc4ccccc4)cc3)c3c(N)ncnc32)C1 [ibrutinib]
In short: as §1

[1] = compound: CC(=O)c1cnc2ccc(-c3cc(Cl)c(O)c(Cl)c3)nc2c1N[C@H]1CC[C@H](CN(C)C)CC1
In short: as §1

ralimetinib = compound: CC(C)(C)Cn1c(N)nc2ccc(-c3[nH]c(C(C)(C)C)nc3-c3ccc(F)cc3)nc21 [ralimetinib]
In short: as §1

[2] = compound: CC(C)(O)CC(=O)NCCn1ccc2ncnc(Nc3ccc(Oc4cccc(C(F)(F)F)c4)c(Cl)c3)c21
In short: as §1

[3] = compound: CC(C)C1=C2N=C(C=C(N2N=C1)NCC3=CC=CC=C3)NCCCCCCN
In short: as §1

[4] = compound: CC(C)C[C@@H](C=O)NC(=O)[C@H](CC(C)C)NC(=O)[C@H](CC(C)C)NC(=O)OCc1ccccc1
In short: as §1

pinometostat = compound: CC(C)N(C[C@H]1O[C@@H](n2cnc3c(N)ncnc32)[C@H](O)[C@@H]1O)[C@H]1C[C@@H](CCc2nc3cc(C(C)(C)C)ccc3[nH]2)C1 [pinometostat]
In short: as §1

[5] = compound: CC1=C(C(CC(=O)N1)C2=CC=C(C=C2)C(F)(F)F)C(=O)NC3=C(C=C4C(=C3)C=NN4)F
In short: as §1

[6] = compound: CC1=C(C2=C(C=C1)C(=O)C3=CC=CC=C3N2CCCN)C
In short: as §1

[7] = compound: CC1=C(C=C(C=C1)NC(=O)C2=CC(=CC=C2)C(C)(C)C#N)NC3=CC4=C(C=C3)N=CN(C4=O)C
In short: as §1

[8] = compound: CC1=C(C=C(C=C1)NC(=O)C2=CC(=CC=C2)N(C)C)NC(=O)C3=CC=C(C=C3)O
In short: as §1

[9] = compound: CC1=CC=C(C=C1)SC2=C3C=C(SC3=CN=C2)C(=O)N
In short: as §1

[10] = compound: CC1=NC(=CC=C1)C2=C(N=C(N2)C(C)(C)C)C3=CC4=NC=CN=C4C=C3
In short: as §1

Nexturastat A = compound: CCCCN(Cc1ccc(C(=O)NO)cc1)C(=O)Nc1ccccc1 [Nexturastat A]
In short: as §1

vemurafenib = compound: CCCS(=O)(=O)Nc1ccc(F)c(C(=O)c2c[nH]c3ncc(-c4ccc(Cl)cc4)cc23)c1F [vemurafenib]
In short: as §1

[11] = compound: CCCS(=O)(=O)Nc1ccc(F)c(C(=O)c2c[nH]c3ncc(Cl)cc23)c1F
In short: as §1

[12] = compound: CCCc1cc(C)[nH]c(=O)c1CNC(=O)c1cc(-c2ccnc(N3CCN(C)CC3)c2)cc2c1cnn2C(C)C
In short: as §1

givinostat = compound: CCN(CC)Cc1ccc2cc(COC(=O)Nc3ccc(C(=O)NO)cc3)ccc2c1 [givinostat]
In short: as §1

barasertib = compound: CCN(CCCOc1ccc2c(Nc3cc(CC(=O)Nc4cccc(F)c4)[nH]n3)ncnc2c1)CCOP(=O)(O)O [barasertib]
In short: as §1

Measured: log2 fold change

UBAP2L isoform 1 (UniProt Q14157)
active: [11] 0.246 | givinostat -0.261
inactive: IRAK-1-4 Inhibitor I 0.076 | ibrutinib -0.006 | [1] 0.007 | ralimetinib -0.025 | [2] 0.016 | [3] 0.103 | [4] 0.029 | pinometostat -0.031 | [5] 0.073 | [6] 0.055 | [7] -0.057 | [8] 0.035 | [9] -0.016 | [10] 0.025 | Nexturastat A 0.012 | vemurafenib -0.083 | [12] -0.045 | barasertib -0.011

WRB (UniProt O00258)
Chain of UniProt O00258 (O00258 whole entry, looked up): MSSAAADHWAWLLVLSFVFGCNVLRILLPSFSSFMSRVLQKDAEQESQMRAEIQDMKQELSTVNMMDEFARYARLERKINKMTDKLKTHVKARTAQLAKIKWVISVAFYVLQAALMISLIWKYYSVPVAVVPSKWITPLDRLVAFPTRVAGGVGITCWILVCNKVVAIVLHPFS
inactive: IRAK-1-4 Inhibitor I 0.006 | ibrutinib 0.014 | [1] -0.074 | ralimetinib 0.004 | [2] 0.015 | [3] 0.043 | [4] -0.043 | pinometostat -0.032 | [5] -0.006 | [6] 0.011 | [7] -0.046 | [8] -0.11 | [9] -0.007 | [10] -0.023 | vemurafenib 0.108 | [11] -0.037 | [12] -0.074 | givinostat 0.032 | barasertib -0.014
active: Nexturastat A -0.25

WASHC2C, A0A096LPC5
Chain of WASHC2C, A0A096LPC5 (A0A096LPC5 whole entry, looked up): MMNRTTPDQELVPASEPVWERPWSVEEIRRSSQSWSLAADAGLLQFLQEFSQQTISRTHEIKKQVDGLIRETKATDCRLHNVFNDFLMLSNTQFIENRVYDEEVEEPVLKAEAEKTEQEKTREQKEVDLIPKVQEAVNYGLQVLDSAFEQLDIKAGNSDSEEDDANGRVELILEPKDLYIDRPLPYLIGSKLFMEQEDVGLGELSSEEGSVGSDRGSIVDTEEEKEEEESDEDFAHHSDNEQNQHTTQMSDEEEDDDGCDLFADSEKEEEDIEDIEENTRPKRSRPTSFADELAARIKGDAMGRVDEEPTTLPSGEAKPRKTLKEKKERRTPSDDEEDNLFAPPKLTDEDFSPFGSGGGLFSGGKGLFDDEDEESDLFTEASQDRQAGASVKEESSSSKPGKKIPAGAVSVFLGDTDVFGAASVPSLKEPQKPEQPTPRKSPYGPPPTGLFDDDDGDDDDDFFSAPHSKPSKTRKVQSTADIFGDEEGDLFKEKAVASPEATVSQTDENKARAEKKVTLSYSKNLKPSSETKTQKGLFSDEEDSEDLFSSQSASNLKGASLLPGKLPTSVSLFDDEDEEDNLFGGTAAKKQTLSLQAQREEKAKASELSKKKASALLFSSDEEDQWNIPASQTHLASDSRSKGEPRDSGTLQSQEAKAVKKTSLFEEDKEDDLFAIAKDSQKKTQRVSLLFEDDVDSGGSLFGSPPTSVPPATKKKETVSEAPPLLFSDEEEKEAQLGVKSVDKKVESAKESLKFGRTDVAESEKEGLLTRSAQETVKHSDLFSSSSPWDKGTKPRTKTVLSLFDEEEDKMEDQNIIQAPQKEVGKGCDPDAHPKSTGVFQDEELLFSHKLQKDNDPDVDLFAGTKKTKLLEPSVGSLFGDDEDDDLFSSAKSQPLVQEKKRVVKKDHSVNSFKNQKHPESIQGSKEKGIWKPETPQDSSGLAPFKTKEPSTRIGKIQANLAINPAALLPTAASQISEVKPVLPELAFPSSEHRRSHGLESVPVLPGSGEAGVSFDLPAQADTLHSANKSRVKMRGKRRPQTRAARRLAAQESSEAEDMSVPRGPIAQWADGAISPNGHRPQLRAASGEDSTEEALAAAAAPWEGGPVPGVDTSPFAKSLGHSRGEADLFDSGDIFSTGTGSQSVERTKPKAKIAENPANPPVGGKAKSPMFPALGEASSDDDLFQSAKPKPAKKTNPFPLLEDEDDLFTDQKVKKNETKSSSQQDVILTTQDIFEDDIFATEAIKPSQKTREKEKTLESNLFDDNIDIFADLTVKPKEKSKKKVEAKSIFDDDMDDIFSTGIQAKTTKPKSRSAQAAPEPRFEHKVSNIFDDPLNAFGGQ
inactive: IRAK-1-4 Inhibitor I 0.01 | ibrutinib -0.005 | [1] -0.159 | ralimetinib -0.035 | [2] 0.085 | [3] -0.214 | [4] 0.057 | pinometostat 0.008 | [5] -0.033 | [6] -0.125 | [7] -0.059 | [8] 0.062 | [9] -0.107 | [10] -0.041 | Nexturastat A 0 | vemurafenib 0.039 | [11] -0.206 | [12] -0.101 | givinostat -0.012 | barasertib -0.037

VPS37A (UniProt Q8NEZ2)
Chain of UniProt Q8NEZ2 (Q8NEZ2 whole entry, looked up): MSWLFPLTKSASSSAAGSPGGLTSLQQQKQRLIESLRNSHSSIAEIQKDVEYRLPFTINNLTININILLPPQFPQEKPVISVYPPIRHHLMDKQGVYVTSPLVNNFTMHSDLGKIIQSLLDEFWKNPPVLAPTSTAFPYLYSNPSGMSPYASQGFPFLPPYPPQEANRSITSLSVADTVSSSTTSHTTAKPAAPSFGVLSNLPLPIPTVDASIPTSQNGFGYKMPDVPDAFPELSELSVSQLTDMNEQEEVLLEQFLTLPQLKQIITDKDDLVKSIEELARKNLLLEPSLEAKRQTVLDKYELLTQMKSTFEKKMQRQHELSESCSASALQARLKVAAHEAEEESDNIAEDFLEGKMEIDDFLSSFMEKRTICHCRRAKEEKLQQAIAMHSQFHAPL
inactive: IRAK-1-4 Inhibitor I 0.045 | ibrutinib -0.011 | [1] -0.07 | ralimetinib 0.053 | [2] -0.025 | [3] -0.143 | [4] 0.094 | pinometostat 0.045 | [5] -0.047 | [6] -0.066 | [7] -0.015 | [8] -0.171 | [9] 0.019 | [10] 0.001 | Nexturastat A -0.048 | vemurafenib 0.128 | [11] 0.054 | [12] 0.014 | givinostat 0.14 | barasertib 0.076

WDR47 (UniProt O94967)
inactive: IRAK-1-4 Inhibitor I -0.089 | ibrutinib 0.055 | [1] 0.028 | ralimetinib -0.005 | [2] -0.03 | [3] 0.028 | [4] -0.048 | pinometostat -0.017 | [5] 0.024 | [6] 0.015 | [7] -0.031 | [8] -0.031 | [9] 0.07 | [10] 0.127 | Nexturastat A -0.048 | vemurafenib -0.023 | [11] -0.045 | [12] -0.004 | givinostat 0.004 | barasertib -0.007

WDR11 (UniProt Q9BZH6)
inactive: IRAK-1-4 Inhibitor I 0.009 | ibrutinib -0.112 | [1] -0.01 | ralimetinib -0.068 | [2] -0.018 | [3] -0.056 | [4] -0.047 | pinometostat 0 | [5] 0.069 | [6] 0.065 | [7] -0.004 | [8] 0.057 | [9] -0.008 | [10] -0.016 | Nexturastat A -0.097 | vemurafenib -0.089 | [11] -0.084 | [12] -0.105 | givinostat 0.035 | barasertib 0.034

VPS16 (UniProt Q9H269)
inactive: IRAK-1-4 Inhibitor I 0.028 | ibrutinib -0.073 | [1] -0.02 | ralimetinib 0.043 | [2] -0.154 | [3] -0.29 | [4] -0.035 | pinometostat 0.1 | [5] 0.006 | [6] 0.061 | [7] 0.023 | [8] 0.011 | [9] 0.032 | [10] -0.013 | Nexturastat A 0.038 | vemurafenib 0.017 | [11] 0.109 | [12] 0 | givinostat 0.075 | barasertib -0.086

TMEM208 (UniProt Q9BTX3)
Chain of UniProt Q9BTX3 (Q9BTX3 whole entry, looked up): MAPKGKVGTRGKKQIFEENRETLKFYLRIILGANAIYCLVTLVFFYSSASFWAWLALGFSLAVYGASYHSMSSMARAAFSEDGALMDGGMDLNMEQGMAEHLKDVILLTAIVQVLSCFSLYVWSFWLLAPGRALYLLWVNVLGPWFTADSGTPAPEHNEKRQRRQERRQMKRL
inactive: IRAK-1-4 Inhibitor I 0.04 | ibrutinib -0.09 | [1] 0.078 | ralimetinib -0.145 | [2] -0.088 | [4] 0.046 | pinometostat 0.081 | [5] -0.016 | [6] 0.081 | [7] -0.093 | [8] 0.005 | [9] 0.037 | [10] -0.022 | Nexturastat A -0.112 | vemurafenib -0.06 | [11] 0.035 | [12] -0.219 | givinostat 0.097 | barasertib -0.012
active: [3] -0.412

VTA1 (UniProt Q9NP79)
Chain of UniProt Q9NP79 (Q9NP79 whole entry, looked up): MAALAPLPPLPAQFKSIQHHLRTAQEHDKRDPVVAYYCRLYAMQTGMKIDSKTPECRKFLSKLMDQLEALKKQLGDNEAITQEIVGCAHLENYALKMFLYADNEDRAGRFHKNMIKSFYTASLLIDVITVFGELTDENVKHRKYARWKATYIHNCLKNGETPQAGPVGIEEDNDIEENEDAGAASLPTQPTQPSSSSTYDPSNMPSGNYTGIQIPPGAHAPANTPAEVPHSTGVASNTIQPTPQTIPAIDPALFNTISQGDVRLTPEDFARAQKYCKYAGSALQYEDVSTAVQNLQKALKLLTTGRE
inactive: IRAK-1-4 Inhibitor I -0.02 | ibrutinib -0.001 | [1] -0.013 | ralimetinib -0.009 | [2] -0.074 | [3] -0.12 | [4] -0.007 | pinometostat -0.041 | [5] 0.012 | [6] 0.068 | [7] 0.011 | [8] -0.019 | [9] 0.044 | [10] 0.034 | Nexturastat A -0.041 | vemurafenib 0.042 | [11] 0.082 | [12] -0.065 | givinostat -0.005 | barasertib 0.041

TP53BP1 isoform 2 (UniProt Q12888)
Chain of UniProt Q12888 (Q12888 whole entry, looked up): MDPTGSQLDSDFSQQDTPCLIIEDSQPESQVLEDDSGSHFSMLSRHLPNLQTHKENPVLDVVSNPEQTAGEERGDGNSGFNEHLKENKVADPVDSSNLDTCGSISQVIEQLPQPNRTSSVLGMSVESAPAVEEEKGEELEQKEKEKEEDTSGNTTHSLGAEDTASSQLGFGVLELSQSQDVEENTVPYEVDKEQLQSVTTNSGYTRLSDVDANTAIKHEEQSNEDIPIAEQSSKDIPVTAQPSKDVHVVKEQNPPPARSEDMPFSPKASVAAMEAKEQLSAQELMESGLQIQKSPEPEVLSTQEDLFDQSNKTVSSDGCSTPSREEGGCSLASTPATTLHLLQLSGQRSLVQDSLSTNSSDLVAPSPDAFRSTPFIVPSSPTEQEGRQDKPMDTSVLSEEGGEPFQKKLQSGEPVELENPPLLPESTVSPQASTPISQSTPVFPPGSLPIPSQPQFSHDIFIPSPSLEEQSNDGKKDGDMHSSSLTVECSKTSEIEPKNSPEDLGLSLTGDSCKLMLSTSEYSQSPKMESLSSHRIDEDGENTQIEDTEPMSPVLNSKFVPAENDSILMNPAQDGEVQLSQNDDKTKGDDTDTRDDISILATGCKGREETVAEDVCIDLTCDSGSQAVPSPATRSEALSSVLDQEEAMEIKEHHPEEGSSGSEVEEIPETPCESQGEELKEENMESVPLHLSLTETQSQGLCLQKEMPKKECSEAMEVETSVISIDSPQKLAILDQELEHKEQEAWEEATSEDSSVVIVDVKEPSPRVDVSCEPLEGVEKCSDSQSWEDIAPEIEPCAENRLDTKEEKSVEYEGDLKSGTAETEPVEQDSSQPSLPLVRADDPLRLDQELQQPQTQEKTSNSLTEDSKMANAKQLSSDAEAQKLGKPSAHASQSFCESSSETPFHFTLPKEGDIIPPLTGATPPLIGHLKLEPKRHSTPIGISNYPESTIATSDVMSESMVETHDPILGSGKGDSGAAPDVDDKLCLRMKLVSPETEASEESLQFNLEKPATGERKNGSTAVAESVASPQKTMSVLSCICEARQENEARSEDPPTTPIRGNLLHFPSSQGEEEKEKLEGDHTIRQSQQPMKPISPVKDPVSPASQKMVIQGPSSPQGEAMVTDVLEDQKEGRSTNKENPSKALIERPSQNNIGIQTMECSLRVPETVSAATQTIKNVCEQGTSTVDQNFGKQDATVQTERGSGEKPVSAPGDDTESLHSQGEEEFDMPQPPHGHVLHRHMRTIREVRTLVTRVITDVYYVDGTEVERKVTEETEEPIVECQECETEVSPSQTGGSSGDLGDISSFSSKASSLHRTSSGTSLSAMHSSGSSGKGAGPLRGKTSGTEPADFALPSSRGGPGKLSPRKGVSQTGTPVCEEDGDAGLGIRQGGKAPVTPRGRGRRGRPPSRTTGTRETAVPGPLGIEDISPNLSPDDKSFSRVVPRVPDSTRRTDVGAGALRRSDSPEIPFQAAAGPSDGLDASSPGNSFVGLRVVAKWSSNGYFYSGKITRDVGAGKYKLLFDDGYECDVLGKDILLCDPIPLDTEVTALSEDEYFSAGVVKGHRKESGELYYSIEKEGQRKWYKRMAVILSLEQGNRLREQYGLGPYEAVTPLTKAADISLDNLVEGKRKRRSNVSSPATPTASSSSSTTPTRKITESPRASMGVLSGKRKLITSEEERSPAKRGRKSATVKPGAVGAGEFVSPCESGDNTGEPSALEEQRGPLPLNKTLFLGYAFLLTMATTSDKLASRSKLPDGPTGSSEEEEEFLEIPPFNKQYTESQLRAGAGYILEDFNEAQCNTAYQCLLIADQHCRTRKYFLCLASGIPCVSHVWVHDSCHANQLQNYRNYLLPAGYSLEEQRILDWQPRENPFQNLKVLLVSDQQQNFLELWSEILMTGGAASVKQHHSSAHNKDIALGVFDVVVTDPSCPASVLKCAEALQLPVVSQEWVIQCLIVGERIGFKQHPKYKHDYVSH
active: [6] -0.337
inactive: IRAK-1-4 Inhibitor I -0.059 | ibrutinib -0.046 | [1] -0.002 | ralimetinib 0.056 | [2] -0.024 | [3] -0.089 | [4] 0.019 | pinometostat 0.021 | [5] 0.003 | [7] -0.02 | [8] -0.032 | [9] 0 | [10] -0.022 | Nexturastat A 0.045 | vemurafenib 0 | [11] 0.02 | [12] 0.056 | givinostat 0.019 | barasertib 0.022

TOE1 (UniProt Q96GM8)
inactive: IRAK-1-4 Inhibitor I -0.15 | ibrutinib -0.031 | [1] 0.089 | ralimetinib 0.012 | [2] 0.005 | [3] 0.042 | [4] 0.09 | pinometostat 0.077 | [5] -0.067 | [6] -0.228 | [7] 0.099 | [8] 0.056 | [9] -0.012 | [10] -0.109 | Nexturastat A 0.078 | vemurafenib -0.016 | [11] 0.048 | [12] 0.059 | givinostat -0.055 | barasertib -0.063
